# PMC7862700, “An all-to-all approach to the identification of sequence-specific readers for epigenetic DNA modifications on cytosine”
# Key:
# Assay in all cases: DAPPL (digital affinity profiling via proximity ligation, sequencing); 10 mM Tris-HCl pH 7.5, 50 mM NaCl, 1 mM DTT, 4% glycerol, room temperature, 30 min; GST-TFs on glutathione beads, 16-mer random dsDNA library, 0.1% formaldehyde crosslink after washing; high values mean tight binding
# Conditions in all cases: protein: recombinant; tags: N-terminal GST; dsDNA, one strand shown
# ETV1 = ETV1 (Homo sapiens, UniProt P50549 1-477)
# Outline: (§1)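 Binding signal is given per hexamer as its read frequency for a factor divided by its frequency in the tag-only sample. GST-fused human transcription factors were expressed in yeast, captured on glutathione beads, barcoded with DNA and pooled with that sample, then incubated with 200 nmole of a 16-mer random double-stranded DNA library in Tris/NaCl/DTT/glycerol buffer for 30 min at room temperature. The pools were then washed, crosslinked, proximity-ligated, amplified by PCR and sequenced on an Illumina NextSeq500.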
# ERF = molecular target: T1, ERF (Homo sapiens, UniProt P50548 1-548)
# T1 sequence: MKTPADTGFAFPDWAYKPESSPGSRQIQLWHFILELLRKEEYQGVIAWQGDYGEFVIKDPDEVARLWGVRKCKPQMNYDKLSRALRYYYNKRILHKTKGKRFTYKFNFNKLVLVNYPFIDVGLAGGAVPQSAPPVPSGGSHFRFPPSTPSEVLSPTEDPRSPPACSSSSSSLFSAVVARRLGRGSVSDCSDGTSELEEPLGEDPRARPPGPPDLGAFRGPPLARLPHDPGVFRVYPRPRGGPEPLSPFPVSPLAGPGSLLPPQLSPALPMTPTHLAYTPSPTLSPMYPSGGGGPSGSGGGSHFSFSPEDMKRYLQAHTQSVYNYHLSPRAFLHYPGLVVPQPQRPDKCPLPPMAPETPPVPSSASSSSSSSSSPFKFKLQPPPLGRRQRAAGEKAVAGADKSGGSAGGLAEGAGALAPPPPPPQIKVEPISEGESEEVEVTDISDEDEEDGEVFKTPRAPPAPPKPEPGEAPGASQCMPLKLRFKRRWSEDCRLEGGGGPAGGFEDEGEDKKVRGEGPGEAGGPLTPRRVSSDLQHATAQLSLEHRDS
# Outline: as §1
# ETV3L = molecular target: T2, ETV3L (Homo sapiens, UniProt Q6ZN32 1-361)
# T2 sequence: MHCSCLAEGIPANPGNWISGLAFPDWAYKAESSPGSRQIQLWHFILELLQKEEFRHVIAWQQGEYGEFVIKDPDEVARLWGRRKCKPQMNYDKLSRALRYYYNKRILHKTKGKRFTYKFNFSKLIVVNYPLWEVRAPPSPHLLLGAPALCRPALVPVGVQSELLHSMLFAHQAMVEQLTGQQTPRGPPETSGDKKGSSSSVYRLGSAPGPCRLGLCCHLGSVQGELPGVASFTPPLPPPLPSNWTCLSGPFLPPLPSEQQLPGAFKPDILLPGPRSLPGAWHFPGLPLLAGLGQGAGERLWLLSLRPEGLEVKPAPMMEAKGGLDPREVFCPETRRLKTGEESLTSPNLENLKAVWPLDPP
# Outline: as §1
# ETS2 = molecular target: T3, ETS2 (Homo sapiens, UniProt P15036 1-469)
# T3 sequence: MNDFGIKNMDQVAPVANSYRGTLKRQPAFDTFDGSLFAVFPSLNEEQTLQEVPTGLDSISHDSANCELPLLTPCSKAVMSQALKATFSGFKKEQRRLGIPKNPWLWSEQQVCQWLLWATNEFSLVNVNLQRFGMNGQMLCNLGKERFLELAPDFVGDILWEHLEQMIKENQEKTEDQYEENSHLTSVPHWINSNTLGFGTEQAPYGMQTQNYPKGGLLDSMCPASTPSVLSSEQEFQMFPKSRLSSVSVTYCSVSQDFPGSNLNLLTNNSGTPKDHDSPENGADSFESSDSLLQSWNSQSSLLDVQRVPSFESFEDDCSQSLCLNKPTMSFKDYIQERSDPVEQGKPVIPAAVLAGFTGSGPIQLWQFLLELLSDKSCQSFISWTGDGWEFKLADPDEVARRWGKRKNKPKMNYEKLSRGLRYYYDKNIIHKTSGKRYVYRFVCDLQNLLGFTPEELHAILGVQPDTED
# Outline: as §1
# SPDEF = molecular target: T4, SPDEF (Homo sapiens, UniProt O95238 1-335)
# T4 sequence: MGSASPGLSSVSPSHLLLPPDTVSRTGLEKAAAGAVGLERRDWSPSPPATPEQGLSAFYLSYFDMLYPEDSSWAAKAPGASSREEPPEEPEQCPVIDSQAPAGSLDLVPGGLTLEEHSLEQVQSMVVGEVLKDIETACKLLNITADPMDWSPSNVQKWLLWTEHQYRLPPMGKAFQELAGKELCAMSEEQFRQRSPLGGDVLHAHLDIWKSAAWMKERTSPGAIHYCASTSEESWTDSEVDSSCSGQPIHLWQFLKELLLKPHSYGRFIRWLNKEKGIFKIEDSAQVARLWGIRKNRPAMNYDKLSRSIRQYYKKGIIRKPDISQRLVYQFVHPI
# Outline: as §1
# ETV7 = molecular target: T5, ETV7 (Homo sapiens, UniProt Q9Y603 1-341)
# T5 sequence: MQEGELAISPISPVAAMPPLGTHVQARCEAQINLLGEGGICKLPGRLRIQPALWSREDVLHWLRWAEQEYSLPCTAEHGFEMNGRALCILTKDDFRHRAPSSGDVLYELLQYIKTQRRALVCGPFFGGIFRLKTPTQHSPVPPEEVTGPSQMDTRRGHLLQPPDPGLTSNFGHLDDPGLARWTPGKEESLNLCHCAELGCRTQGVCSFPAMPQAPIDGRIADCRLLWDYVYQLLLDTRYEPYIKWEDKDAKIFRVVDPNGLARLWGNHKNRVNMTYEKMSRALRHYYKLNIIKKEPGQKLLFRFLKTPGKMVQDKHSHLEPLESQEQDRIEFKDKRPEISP
# Outline: as §1
# ELF5 = molecular target: T6, ELF5 (Homo sapiens, UniProt Q9UKW6-2 1-255)
# T6 sequence: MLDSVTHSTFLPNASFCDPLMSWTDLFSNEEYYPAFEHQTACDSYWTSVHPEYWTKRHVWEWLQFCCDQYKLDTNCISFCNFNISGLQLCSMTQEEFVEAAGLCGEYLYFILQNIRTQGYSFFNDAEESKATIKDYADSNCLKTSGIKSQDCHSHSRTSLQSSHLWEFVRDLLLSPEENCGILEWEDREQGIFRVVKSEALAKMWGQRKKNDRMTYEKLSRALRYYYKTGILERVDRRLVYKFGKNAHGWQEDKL
# Outline: as §1
# ETV3 = molecular target: T7, ETV3 (Homo sapiens, UniProt P41162-2 1-143)
# T7 sequence: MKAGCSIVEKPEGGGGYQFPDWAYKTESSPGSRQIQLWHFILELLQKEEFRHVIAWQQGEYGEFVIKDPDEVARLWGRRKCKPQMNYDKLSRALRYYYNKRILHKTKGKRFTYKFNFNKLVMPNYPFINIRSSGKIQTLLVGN
# Outline: as §1
# ETV6 = ETV6 (Homo sapiens, UniProt P41212 1-452)
# Outline: as §1
# ETV6, sequence (P41212 whole entry): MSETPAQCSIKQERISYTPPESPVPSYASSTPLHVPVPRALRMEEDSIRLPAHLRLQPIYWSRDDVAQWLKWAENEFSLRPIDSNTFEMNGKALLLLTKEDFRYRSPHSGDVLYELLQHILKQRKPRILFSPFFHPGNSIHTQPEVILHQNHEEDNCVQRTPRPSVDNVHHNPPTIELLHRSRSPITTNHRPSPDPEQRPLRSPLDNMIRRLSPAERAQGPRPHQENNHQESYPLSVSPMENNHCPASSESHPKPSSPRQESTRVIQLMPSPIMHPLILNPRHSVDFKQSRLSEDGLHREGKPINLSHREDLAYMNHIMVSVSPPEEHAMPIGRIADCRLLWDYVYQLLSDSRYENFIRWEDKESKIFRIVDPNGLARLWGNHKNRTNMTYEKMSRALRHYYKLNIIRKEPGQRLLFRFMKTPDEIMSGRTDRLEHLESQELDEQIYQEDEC
# ETV1, sequence (P50549 whole entry, the tested form may be a part): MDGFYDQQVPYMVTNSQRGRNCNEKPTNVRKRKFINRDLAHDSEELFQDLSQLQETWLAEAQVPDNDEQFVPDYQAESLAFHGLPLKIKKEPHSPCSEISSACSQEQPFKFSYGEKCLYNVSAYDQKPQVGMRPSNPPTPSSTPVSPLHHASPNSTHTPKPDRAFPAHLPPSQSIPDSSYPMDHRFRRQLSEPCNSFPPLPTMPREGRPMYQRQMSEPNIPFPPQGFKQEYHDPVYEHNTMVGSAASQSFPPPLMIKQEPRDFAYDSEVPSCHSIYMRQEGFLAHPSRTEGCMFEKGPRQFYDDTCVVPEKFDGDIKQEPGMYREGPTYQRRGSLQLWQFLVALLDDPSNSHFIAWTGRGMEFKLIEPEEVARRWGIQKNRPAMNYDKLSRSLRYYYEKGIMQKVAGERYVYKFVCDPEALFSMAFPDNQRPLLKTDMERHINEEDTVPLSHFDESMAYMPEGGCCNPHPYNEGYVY
sequence,measurement,setting,value
ATGTTT,binding signal,ETV1,"1.26 fold enrichment (6-mer frequency, TF over GST control)"
same,binding signal,ERF,"1.46 fold enrichment (6-mer frequency, TF over GST control)"
same,binding signal,ETV3L,"1.48 fold enrichment (6-mer frequency, TF over GST control)"
same,binding signal,ETS2,"1.29 fold enrichment (6-mer frequency, TF over GST control)"
same,binding signal,SPDEF,"1.37 fold enrichment (6-mer frequency, TF over GST control)"
same,binding signal,ETV7,"1.46 fold enrichment (6-mer frequency, TF over GST control)"
same,binding signal,ELF5,"1.47 fold enrichment (6-mer frequency, TF over GST control)"
same,binding signal,ETV3,"1.47 fold enrichment (6-mer frequency, TF over GST control)"
same,binding signal,ETV6,"1.47 fold enrichment (6-mer frequency, TF over GST control)"
